# From the antibiotic and cytotoxicity screens of Wong et al. (2023)
# Hit rate of the full screen: of about 39,000 compounds, about 1,500 (3.8%) were called active. The list comes from a sample in which actives are over-represented; it also holds similar structures and randomly drawn compounds.
# Test system: HSkMC (human skeletal muscle cells)
# Test: cytotoxicity call (relative viability < 0.9)
# Conditions: 10 µM
row,SMILES,cytotoxicity call
1,Cc1ccc(S(=O)(=O)Nc2ccc3c(c2)CC(=O)N([C@H](C)CO)C[C@@H](C)[C@H](CN(C)Cc2ccc(C(F)(F)F)cc2)O3)cc1,inactive
2,C[C@H]1CN([C@@H](C)CO)C(=O)c2cccc(NC(=O)Nc3ccc4c(c3)OCO4)c2O[C@H]1CN(C)Cc1ccc(C(F)(F)F)cc1,inactive
3,C[C@H]1CCCCO[C@@H](CN(C)C(=O)Nc2cccc3ccccc23)[C@@H](C)CN([C@@H](C)CO)C(=O)c2cc(NC(=O)C3CCCCC3)ccc2O1,inactive
4,C[C@@H]1CN([C@H](C)CO)C(=O)c2cc(NC(=O)Nc3ccc(F)cc3)ccc2O[C@H]1CN(C)Cc1ccc(-c2ccccc2)cc1,active
5,C[C@H](CO)N1C[C@H](C)[C@@H](CN(C)Cc2ccc(Oc3ccccc3)cc2)Oc2ccc(NS(=O)(=O)c3ccccc3)cc2CC1=O,inactive
6,Cc1ccc(C(N)=S)c(=O)[nH]1,inactive
7,Cc1ccc2sc(N(CCCN(C)C)C(=O)c3ccc(S(=O)(=O)N(C)Cc4ccccc4)cc3)nc2c1C,active
8,C[C@H](CO)N1C[C@H](C)[C@@H](CN(C)C(=O)Nc2ccc(C(F)(F)F)cc2)Oc2c(NC(=O)Nc3ccc(C(F)(F)F)cc3)cccc2C1=O,active
9,CCCCCCCc1c(C)c(O)cc2c1[nH]c1ccccc12,inactive
10,C[C@@H]1CCCCO[C@H](CN(C)Cc2ccc(Cl)c(Cl)c2)[C@@H](C)CN([C@@H](C)CO)C(=O)c2cc(NC(=O)C3CCCCC3)ccc2O1,active
11,C[C@@H]1CN([C@H](C)CO)C(=O)Cc2cc(NC(=O)Nc3ccc4c(c3)OCO4)ccc2O[C@@H]1CN(C)S(C)(=O)=O,inactive
12,CN1C(=O)c2cc(NC(=O)C3CCOCC3)ccc2OC[C@@H]2O[C@H](CC(=O)NCc3ccc4c(c3)OCO4)CC[C@@H]21,inactive
13,Cc1noc(C)c1S(=O)(=O)Nc1cccc2c1O[C@@H](CN(C)C(=O)Nc1ccc3c(c1)OCO3)[C@@H](C)CN([C@@H](C)CO)C2=O,inactive
14,COc1cccc2c1C(=O)c1c(O)c3c(c(O)c1C2=O)C[C@](O)(C(=O)CO)C[C@H]3O[C@H]1C[C@@H](N)[C@@H](O)[C@@H](C)O1,active
15,C[C@@H]1CN([C@H](C)CO)C(=O)c2cc(NS(=O)(=O)c3cccs3)ccc2O[C@@H](C)CCCCO[C@@H]1CN(C)S(C)(=O)=O,inactive
16,Cc1ccc(S(=O)(=O)Nc2ccc3c(c2)C(=O)N([C@@H](C)CO)C[C@@H](C)[C@@H](CN(C)C(=O)c2ccccc2)OCCCC[C@@H](C)O3)cc1,inactive
17,C[C@@H]1CCCCO[C@@H](CN(C)CC2CCCCC2)[C@@H](C)CN([C@H](C)CO)C(=O)c2cc(NC(=O)Nc3ccccc3)ccc2O1,inactive
18,COc1ccc(NC(=O)Nc2ccc3c(c2)CC(=O)N([C@@H](C)CO)C[C@H](C)[C@H](CN(C)Cc2ccc(Cl)c(Cl)c2)O3)cc1,active
19,Cc1cc(-c2ccccc2)nc(SCc2ccccc2)c1C#N,inactive
20,O=C(C[C@H]1CC[C@@H]2[C@H](COC[C@H](O)CN2S(=O)(=O)c2ccc(F)cc2)O1)NCCN1CCCCC1,inactive
21,COc1ccc(NC(=O)Nc2ccc3c(c2)C(=O)N([C@@H](C)CO)C[C@@H](C)[C@@H](CN(C)C(=O)NC2CCCCC2)OCCCC[C@H](C)O3)cc1,inactive
22,COc1ccc2c3c(n(c2c1)C)[C@@H](CO)N(C[C@]13CCN(CC1)C(=O)c1ccccc1)C(=O)Nc1ccccc1F,inactive
23,Cc1ccccc1[C@@H](c1ncccc1C)N(C)C(=O)C1CCN(CCOc2ccc3ccccc3c2)CC1,inactive
24,CCn1c(N)c(C(N)=O)sc1=S,inactive
25,COc1ccc(S(=O)(=O)N(C)C[C@H]2OCCCC[C@@H](C)Oc3ccc(NC(=O)Nc4ccc(C(F)(F)F)cc4)cc3C(=O)N([C@@H](C)CO)C[C@@H]2C)cc1,active
26,C[C@H]1CN([C@@H](C)CO)S(=O)(=O)c2ccc(/C=C/c3ccccc3)cc2O[C@@H]1CN(C)C(=O)CN1CCOCC1,inactive
27,c1ccc(-c2cccs2)cc1,inactive
28,C[C@@H]1CN([C@@H](C)CO)C(=O)Cc2cc(NS(=O)(=O)c3ccc(Cl)cc3)ccc2O[C@@H]1CN(C)S(C)(=O)=O,inactive
29,C[C@@H]1CCCCO[C@H](CN(C)S(=O)(=O)c2cn(C)cn2)[C@@H](C)CN([C@@H](C)CO)C(=O)c2cc(NC(=O)Nc3ccc(C(F)(F)F)cc3)ccc2O1,inactive
30,C[C@@H]1CN([C@H](C)CO)C(=O)c2cc(C#CCN(C)C)cnc2O[C@@H]1CN(C)Cc1ccc2c(c1)OCO2,inactive
